The results in this text go back to ChEMBL document CHEMBL3433997, “St. Jude Leishmania screening dataset” (2016).

Molecules are shown by their SMILES.

A word on the inhibition: it is the drop in the measured response relative to a control, in per cent.

What all share (assay type): functional
For test [1], the target named is Solute carrier family 2, facilitated glucose transporter member 1 (Homo sapiens) (UniProt P11166). Kind of test: ST_JUDE_LEISH: Cytotoxicity at 2uM final concentration against transgenic Leishmania Mexicana promastigotes LmGLUT1 that are glucose transport deficient and complemented with the human glucose transporter GLUT1. Activity is measured by DNA content using SYBR green in vitro.
Solute carrier family 2, facilitated glucose transporter member 1 (Homo sapiens), sequence (P11166 whole entry): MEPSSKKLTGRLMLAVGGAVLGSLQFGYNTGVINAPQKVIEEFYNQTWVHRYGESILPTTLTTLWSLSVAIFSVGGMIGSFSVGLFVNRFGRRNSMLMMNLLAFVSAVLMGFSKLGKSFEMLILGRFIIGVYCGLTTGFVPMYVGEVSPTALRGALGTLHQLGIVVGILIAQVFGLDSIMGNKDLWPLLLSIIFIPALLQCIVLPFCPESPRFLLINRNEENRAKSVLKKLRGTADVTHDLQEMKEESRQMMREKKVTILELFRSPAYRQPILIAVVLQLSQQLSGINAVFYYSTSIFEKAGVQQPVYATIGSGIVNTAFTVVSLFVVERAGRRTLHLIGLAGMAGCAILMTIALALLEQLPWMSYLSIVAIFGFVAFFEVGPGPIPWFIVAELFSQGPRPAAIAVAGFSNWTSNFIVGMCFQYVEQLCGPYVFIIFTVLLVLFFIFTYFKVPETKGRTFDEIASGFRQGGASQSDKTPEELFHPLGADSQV

Test [2] has as its target Hexose transporter 1 (Plasmodium falciparum) (UniProt O97467). The test is described as follows: ST_JUDE_LEISH: Cytotoxicity at 2uM final concentration against transgenic Leishmania Mexicana promastigotes LmPfHT that are glucose transport deficient and complemented with the Plasmodium falciparum hexose transporter. Activity is measured by DNA content using SYBR green in vitro.

Test [3] addresses Glucose transporter (Leishmania mexicana) (UniProt O61059). Kind of test: ST_JUDE_LEISH: Cytotoxicity at 2uM final concentration against transgenic Leishmania Mexicana promastigotes LmGT2 that are glucose transport deficient and complemented with the L. Mexicana glucose transporter 2. Activity is measured by DNA content using SYBR green in vitro.

`CC(C)Cn1c(N)cc(=O)n(C)c1=O`: the inhibition in test [1] is 3.76%; in test [2], 3.45%; in test [3], 3.72%.

Take `CC(C)c1sc(N2CCN(C)CC2)nc1C(=O)NCCc1ccc(Cl)c(Cl)c1`: the inhibition came to 2.62% in test [1], 2.93% in test [2] and 2.34% in test [3].

As for `Cn1c(N=C2NC3(c4ccccn4)NC(=Nc4nc5ccccc5n4C)NC3(c3ccccn3)N2)nc2ccccc21` (stereo not given), the inhibition in test [1] stood at 1.54%; in test [2], 2.5%; in test [3], 0.64%.

Regarding `CCOc1cc(C)ccc1C1CCN(CCCCNC(=O)c2cnc(-c3ccc(C(F)(F)F)cc3)[nH]2)CC1`, the inhibition was -1.9% in test [1], 2.12% in test [2] and -0.53% in test [3].

Regarding `O=C(CC(=O)C(F)(F)F)c1ccc2c(c1)OCO2`, the inhibition in test [1] worked out at 1.45%; in test [2], 1.74%; in test [3] it was 2.14%.

For `O=C(/C=C/c1cccc2c1OCO2)Nc1ccnc2ccncc12`, the inhibition turned out to be 1.56% in test [1], 1.4% in test [2] and 1.89% in test [3].

In the case of `N#Cc1cccc(NC(=O)C2=C(CCc3ccc4c(c3)OCO4)NC(=O)NC2c2cccc(C#N)c2)c1` (stereo not given), the inhibition was -0.43% in test [1], 0.52% in test [2] and -0.7% in test [3].

As to `Cc1cc(NC(=O)Nc2ccc3ncccc3c2)c2ccccc2n1`, the figures for the inhibition in test [1], in test [2] and in test [3] were 4.47%, 3.97% and 1.94%, respectively.

With `CC(=O)Nc1[nH]c(-c2ccccc2)nc1C(N)=O`, the inhibition is -1.96% in test [1], -0.89% in test [2] and -1.65% in test [3].

As for `Cc1cccc2nc(-c3ccc(-c4cccc(NC(=O)C(C)CN5CCN(C)CC5)c4)s3)[nH]c12` (stereo not given), the inhibition in test [1] was found to be 11.7%; in test [2], 10.8%; in test [3] it was 10.3%.

In the case of `CN1CCc2cc(CN3CC4(C)CC3CC(C)(C)C4)c(O)cc2C(c2ccccc2)C1` (stereo not given), the inhibition in test [1] was 0.04%; in test [2], -0.55%; in test [3], -0.09%.

Consider `CC(C)(C)OC(=O)/C=C(\C(=O)OCc1ccc([N+](=O)[O-])cc1)c1csc(NC(c2ccccc2)(c2ccccc2)c2ccccc2)n1`, for which the inhibition in test [1] came to 4.04%; in test [2], 4.55%; in test [3], 3.64%.

On to `CN(C)CCOc1cccc(-c2cnc(N)c(-c3nc4cc(S(C)(=O)=O)ccc4[nH]3)c2)c1`, for which the results for the inhibition in test [1], in test [2] and in test [3] were 1.53%, 2.26% and 2.58%, respectively.

Regarding `Cc1nnsc1C(=O)Nc1cccc(-c2ccc(-c3nc4ccccc4[nH]3)cc2)c1`, the results for the inhibition in test [1], in test [2] and in test [3] were 7.04%, 9.93% and 4.11%, respectively.

In the case of `COc1ccc(Cc2cnc(N)nc2N)cc1OCCCOc1ccccc1`, the inhibition in test [1] was -0.49%; in test [2], 0.92%; in test [3] it was -0.52%.

As for `Cc1ccc(NCC(=O)Nc2ccc(F)c(Cl)c2)cc1S(=O)(=O)N1CCOCC1`, the figures for the inhibition in test [1], in test [2] and in test [3] were 2.54%, 1.86% and 0.32%, respectively.

Regarding `Cc1ccccc1C1CCN(c2ncc(C(=O)Nc3ccccc3)cc2Cl)CC1`, the inhibition is 0.8% in test [1], 0.4% in test [2] and -6.29% in test [3].

For `CCN(CC)CCN(Cc1ccc(-c2ccc(C(F)(F)F)cc2)cc1)C(=O)Cn1c(CCc2cc(F)c(F)cc2F)nc(=O)c2ccccc21`, the figures for the inhibition in test [1], in test [2] and in test [3] were 13.6%, 12.3% and 12.8%, respectively.

As to `COc1cc2nc(N3CCC(CNC(=O)c4ccc(-c5ccc(C#N)cc5)cc4)CC3)nc(N)c2cc1OC`, the results for the inhibition in test [1], in test [2] and in test [3] were 1.64%, 1.87% and 1.74%, respectively.

Regarding `COc1ccc(N2CCN(c3nc(N)c4cc(OC)c(OC)cc4n3)CC2C)cc1` (stereo not given), the inhibition in test [1] is 0.19%; in test [2], 1.45%; in test [3] it was -0.49%.

For the molecule `O=C(Nc1ccc(-c2nc3ccccc3[nH]2)cc1)c1ccc(Cl)c([N+](=O)[O-])c1`, the inhibition was found to be 1.55% in test [1], 1.9% in test [2] and 1.41% in test [3].

Turning to `CCCn1c(Sc2ccc(C#N)c([N+](=O)[O-])c2)nnc1-c1ccc(Cl)cc1`, the inhibition worked out at 2.12% in test [1], 3.28% in test [2] and 2.23% in test [3].

For `O=C(Nc1ccc(C(F)(F)F)cc1)c1cccc(S(=O)(=O)NCC2CCCN(CC3CCCCC3)C2)c1` (stereo not given), the inhibition worked out at 5.71% in test [1], 2.62% in test [2] and 0.02% in test [3].

Consider `O=C(c1cccc(-c2cccc(-c3nc4ccccc4[nH]3)c2)c1)N1CCCCC1CN1CCC(O)C1` (stereo not given), for which the inhibition stood at 0.33% in test [1], 0.78% in test [2] and 0.03% in test [3].

On to `Cc1noc(C)c1-c1cccc(CNCc2ccc(-c3ccc(-c4nc5ccccc5[nH]4)s3)cc2)c1`, for which the inhibition in test [1] is 1.82%; in test [2] it was 1.38%; in test [3], -0.04%.

Take `COc1cc2nccc(Nc3ccc4c(cnn4Cc4cccc(F)c4)c3)c2cc1OC`: the inhibition in test [1] was 6.91%; in test [2] it was 4.66%; in test [3] it was 1.56%.

For `COc1ccc(-c2onc(C(F)(F)F)c2-c2ccc(Br)cc2)c(O)c1`, the inhibition in test [1] came out at 2.09%; in test [2], 2.27%; in test [3], 1.56%.

For the molecule `Cc1cc2[nH]c(-c3ccc(C(=O)NCCCN4CCN(c5cccc(Cl)c5)CC4)cc3F)nc2cc1Cl`, the inhibition in test [1] was -0.3%; in test [2] it was 0.43%; in test [3] it was -0.02%.

Take `CCCc1cc(C)ccc1OCCCON1C(NC(=O)OCC)=NC(NC(=O)OCC)=NC1(C)C`: the inhibition in test [1] was -0.11%; in test [2], 1.76%; in test [3] it was -0.57%.

Turning to `CCCCCCCC1CC(CC(=O)Nc2ccnc3ccc(OC)cc23)CN1` (stereo not given), the inhibition turned out to be 1.6% in test [1], 0.43% in test [2] and 0.67% in test [3].

As to `Fc1cccc(Cl)c1-c1nc(NCCC(c2ccccc2)c2ccccc2)no1`, the inhibition is -0.45% in test [1], 0.05% in test [2] and 1.11% in test [3].

`OC(CNCc1cccc(Oc2ccc(Cl)cc2)c1)c1cccc(C(F)(F)F)c1` (stereo not given): the figures for the inhibition in test [1], in test [2] and in test [3] were 1.7%, 1.81% and -0.71%, respectively.

For `CC(C)Nc1nc(NCCc2c[nH]cn2)nc(NCc2cccc3ccccc23)n1`, the inhibition was -1.11% in test [1], -0.07% in test [2] and -2.34% in test [3].

On to `N#Cc1ccc(N2CCN(Cc3cccc(-c4ccc(-c5nc6cc(C(F)(F)F)ccc6[nH]5)cc4)c3)CC2)nc1`, for which the inhibition is 4.01% in test [1], 6.49% in test [2] and 0.17% in test [3].

With `COc1cc(Nc2ccc3cc(S(=O)(=O)N4CCCCC4C)ccc3n2)cc(OC)c1OC` (stereo not given), the values for the inhibition in test [1], in test [2] and in test [3] were 6.4%, 34.2% and 0.58%, respectively.
